# According to PubChem BioAssay AID1063 (University of Pittsburgh Molecular Library Screening Center, 2008):
# In all, about 200,000 compounds went through this assay and about 18,000 (9%) were called active. Rule as the data show it: active = inhibition above about 50%; inactive = the rest. What follows is part of a selection rich in actives, with near analogues and random picks from the rest.
# Test: antileishmanial activity against promastigotes – primary screen (AID 1063);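 also: promastigotes grown with compound for 44 hours at 28 °C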
# Conditions: Leishmania major promastigotes, resazurin fluorescence viability; at 10 µM; hits give high values
row,SMILES,inhibition
1,Cc1occc1C(=O)Nc1nnc(C2CCCCC2)s1,7.17% (inactive)
2,OCCNCCCCOc1ccccc1F,19.1% (inactive)
3,N/C(=N\OC(=O)COc1ccc([N+](=O)[O-])cc1)c1ccc(Br)cc1,-2.89% (inactive)
4,CC(C)(C)NCc1cc(Br)ccc1OC1CCCC1,15.5% (inactive)
5,CCn1c(O)c(N=NC(=O)c2cccc(S(=O)(=O)N3CCCCC3)c2)c2ccccc21,3.18% (inactive)
6,Cc1ccc(-n2c(O)c(C=Nc3ccc(S(=O)(=O)Nc4ncccn4)cc3)c3ccccc3c2=O)cc1C,-5.1% (inactive)
7,C=CCN(CC=C)C(=O)COC(=O)c1n[nH]c2ccccc12,1.59% (inactive)
8,COc1cccc(-c2nn(-c3ccccc3)cc2/C=C(\C#N)C(=O)NCCCn2ccnc2)c1,100% (active)
9,CC1CCCC(NC(=O)c2cccc(N3CCCC3=O)c2)C1C (stereo not drawn),-7.83% (inactive)
10,COCC(C)n1c(C)cc(C(=O)COc2ccc(C)nc2[N+](=O)[O-])c1C (stereo not drawn),3.94% (inactive)
11,COc1ccc(/C=C(\C#N)C(=O)ONC2=NCCCCC2)cc1,-4.23% (inactive)
12,Cc1ccc(F)cc1NC(=O)Cc1nn(C)c(=O)c2ccccc12,-5.08% (inactive)
13,O=c1cc(O)c(-c2cccc(C(F)(F)F)c2)c(Cl)[nH]1,16.3% (inactive)
14,Cc1cc(C)c(S(=O)(=O)N2CCOCC2)cc1C,0.43% (inactive)
15,O=C(Nc1ccc(Cl)cn1)c1ccc2c(c1)OCCO2,-10.2% (inactive)
16,O=Cc1ccc(OCc2cn3ccccc3n2)cc1,-8.44% (inactive)
17,Cc1cc(C)c(C#N)c(SCC(=O)Nc2ccccc2)n1,-5.68% (inactive)
18,Cn1c(=O)c2c(nc(SCC(=O)Nc3ccccc3N3CCCCC3)n2C)n(C)c1=O,31% (inactive)
19,N#CC1=C(N)OC2=C(C(=O)CCC2)C1C1CC=CCC1 (stereo not drawn),4.1% (inactive)
20,Cn1c(N)cc(-c2ccc(F)cc2)c(C#N)c1=O,0.6% (inactive)
21,Cc1csc(NC(=S)Nc2cccc(Cl)c2)n1,9.23% (inactive)
22,CCC(=O)Nc1nc2ccccc2n1Cc1ccccc1C,97.5% (active)
23,COC(=O)c1sc2[nH]c(=S)n(N)c(=O)c2c1C,-7.2% (inactive)
24,Fc1ccc(COc2cccc(-c3n[nH]c(=S)o3)c2)cc1,-2.62% (inactive)

row,SMILES,inhibition
1,Cn1nnnc1SCC(=O)Nc1nc2ccccc2s1,-3.39% (inactive)
2,COc1ccccc1CC(NC(C)=O)C(=O)NC1CCN(C(=O)Nc2ccccc2Cl)CC1 (stereo not drawn),-3.45% (inactive)
3,CCCC(=O)Nc1nnc(-c2ccccc2)o1,-6.09% (inactive)
4,O=C(c1ccc(OC2CCN(Cc3ccccn3)CC2)cc1)N1CCCCCC1,39.9% (inactive)
5,Oc1ccc(CNc2ccccc2O)cc1,98.9% (active)
6,COc1cc2[nH]c(=O)n(CCC(=O)NC3CCN(Cc4ccccc4)CC3)c(=O)c2cc1OC,-1.95% (inactive)
7,CCC(c1nnnn1C1CCCC1)N1CCN(C(=O)c2ccco2)CC1 (stereo not drawn),-6.05% (inactive)
8,Cn1c(=O)c2c(nc(N/N=C/c3cccs3)n2Cc2ccc(Br)cc2)n(C)c1=O,60.3% (active)
9,CC1CCN(S(=O)(=O)c2ccc(S(=O)(=O)NCc3cccnc3)cc2)CC1,-2.4% (inactive)
10,CC(=O)NCCC(=O)Nc1nc(C)c(Cc2ccc3c(c2)OCO3)s1,55.9% (active)
11,CCN(CCCCOC(=O)c1ccc(OC)c(OC)c1)C(C)Cc1ccc(OC)cc1 (stereo not drawn),100% (active)
12,O=C(O)CSCC(=O)Nc1ccc(C(F)(F)F)cc1,-3.47% (inactive)
13,C=C1C2C[C@H](O)C(C)(C)[C@@]2(O)[C@H](O)C[C@]23C[C@@](C)(O)[C@H](CC[C@H]12)[C@H]3O (stereo partly drawn),-5.47% (inactive)
14,COc1ccc(C(=O)NNc2cc(C)nc(NNC(=O)c3ccc(OC)cc3)n2)cc1,-8.08% (inactive)
15,O=C(CCN1CCN(c2ccccc2)CC1)NNC(=S)Nc1ccccc1,-9.65% (inactive)
16,O=c1c(-c2ccccc2)cnc2n1CCS2,-5.22% (inactive)
17,COc1ccc(C2CC(c3cccs3)=NN2C(=O)COC(=O)c2cc3ccccc3cc2O)cc1OC (stereo not drawn),58% (active)
18,CCN(CC)CCNC(=O)c1ccc(NC(=O)c2c(F)cccc2Cl)cc1,7.35% (inactive)
19,O=C(CSc1ccccc1)Nc1cc(Cl)ccc1Oc1ccccc1,14.8% (inactive)
20,CC(=O)Nc1ccc(Nc2c([N+](=O)[O-])cc(S(C)(=O)=O)cc2[N+](=O)[O-])cc1,10.8% (inactive)
21,O=C(Cc1ccc(Cl)cc1)NCc1nc(-c2ccccc2)no1,-1.26% (inactive)
22,CC1(C)C(=O)Nc2ccccc2N1C(=O)COC(=O)Cn1cnc2ccccc2c1=O,-3.68% (inactive)
23,Cc1ccnc(NC(=O)c2ccco2)n1,-6.16% (inactive)
24,Cc1nc2nc(CSc3nc4ccccc4s3)cc(=O)n2[nH]1,1.29% (inactive)
